# An excerpt weighted towards active compounds, which were near 3.1% of everything screened.
# PAX8 inh HTS: lowers PAX8-driven luciferase in RMG-I cells; RMG-I TPO-luciferase reporter, SteadyGlo, 24 h; inhibition, % at 12.6 µM; 360,000 compounds, 1.2% hits;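 active = mean replicate inhibition at least 60% with every replicate also reaching 60%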;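 note: luciferase light reporting Pax8 driven TPO promoter activity; plate controls were median of neutral control wells for no effect and mitoxantrone controls for full effect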
# TROY NFkB inh: inhibitors of TROY-dependent NF-kB signaling. Q293 LMP1-TROYcd NF-kB luciferase reporter, 4 h. inhibition, % at 10 µM. 360,000 compounds, 0.98% hits;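 active = compounds whose plate-normalised and pattern-corrected inhibition of the luciferase reporter signal at the single screening dose is 50% or more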
# EBV LMP1 NFkB: Epstein-Barr LMP1 NF-kappaB reporter inhibition; LMP1-induced NF-kappaB luciferase reporter cells, luminescence; inhibition, % at 12.5 µM; 350,000 compounds, 0.69% hits; AID 504558; in the data active = inhibition above about 41%;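 note: 0% = neutral control wells and 100% = reference inhibitor control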
# EWS-Fli block: blocks EWS/Fli oncoprotein-driven transcription; A673 NR0B1-luciferase reporter, viability-normalised; inhibition, % at 12.6 µM; 350,000 compounds, 0.67% hits;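 active = mean inhibition of at least 50% after viability correction, with every replicate also passing that limit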;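 note: firefly luciferase signal divided by Alamar Blue viability fluorescence both relative to DMSO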
# LGR2 antag: blocks bursicon-induced cAMP signaling via Drosophila LGR2. AID 720647. HEK293 LGR2, CRE-luciferase, bursicon-stimulated, 4 h. 380,000 compounds, 0.35% hits. inhibition, % at 9.99 µM;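 active = drop in luminescence signal, shown as inhibition above about 50% in the replicate tests, limit read from the data, passing the limit was not always enough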;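 note: agonist challenge used bursicon conditioned medium at about half maximal strength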
# TWEAK-Fn14 inh: inhibitors of TWEAK-Fn14 interaction signaling. 360,000 compounds, 2% hits. TWEAK-stimulated Fn14 reporter cells, luciferase luminescence, 8 h. AID 1159606. inhibition, % at 10 µM; in the data active = inhibition above about 50%
# Active calls of the source: *; / = not tested or not shown.
SMILES,PAX8 inh HTS,TROY NFkB inh,EBV LMP1 NFkB,EWS-Fli block,LGR2 antag,TWEAK-Fn14 inh
CC(C)c1nnc(NC(=O)CCC(=O)N2CCN(Cc3ccc(F)cc3)CC2)s1,-7,-7,5,/,1,-5
N=C(N)c1ccc(OCCCCCOc2ccc(C(=N)N)cc2)cc1,83*,-4,6,6,1,4
COc1ccccc1NC(=O)C(=O)Nc1ccc2c(c1)N(C(=O)C1CC1)CCC2,79*,-1,-12,-26,-10,-22
O=C(NCc1nc2ccccc2[nH]1)C1=C[C@@H](c2csc3ccccc23)C[C@@H](OCc2ccc(CO)cc2)O1,-14,38,1,-6,4,57*
Cc1ccc(C)c(C(=O)NC(C)CCc2ccccc2)c1 (stereo unspecified),-4,4,0,-13,-2,3
CCCC(=O)N(Cc1cc(=O)[nH]c2ccccc12)c1ccc(OC)cc1,20,-13,18,9,5,12
CCN(CC)S(=O)(=O)c1cc([N+](=O)[O-])ccc1NNC(=O)Nc1ccc(Cl)c(Cl)c1,89*,54*,46*,/,/,59*
O=C1O[C@H](c2ccccc2)[C@H](c2ccccc2)N2[C@H]1[C@@H](C(=O)N1CCCCCCC1)[C@]1(C(=O)Nc3ccc(C#CCCO)cc31)[C@H]2c1ccc(O)cc1,6,/,/,-1,/,/
C[C@H](CO)N1C[C@H](C)[C@H](CN(C)Cc2ccc(Oc3ccccc3)cc2)Oc2c(NC(=O)NC3CCCCC3)cccc2C1=O,/,/,/,17,1,/
C[C@@H]1CCCCO[C@H](CN(C)C(=O)NC2CCCCC2)[C@H](C)CN([C@H](C)CO)C(=O)c2cc(NC(=O)Nc3ccc(C(F)(F)F)cc3)ccc2O1,73*,/,/,4,-9,/
COC(=O)c1ccc2nc(Nc3nc4ccc(F)cc4s3)sc2c1,80*,79*,37,77*,/,92*
O=C(COC(=O)CN1C(=O)C2CCCCC2C1=O)NC1CCS(=O)(=O)C1 (stereo unspecified),16,16,-5,4,6,-1
O=C(c1ccc(C(F)(F)F)cc1)N1CCC(=O)N(C(CO)Cc2ccccc2)CC1 (stereo unspecified),8,-29,-7,4,-4,70*
Cc1ccc(S(=O)(=O)N(C)C[C@H]2Oc3ccc(NC(=O)Nc4ccc(C(F)(F)F)cc4)cc3CC(=O)N([C@H](C)CO)C[C@H]2C)cc1,63*,/,/,6,1,/
CCC(=O)N1CC2(CN(C(=O)c3cccnc3)C2)c2c([nH]c3cc(OC)ccc23)[C@H]1CO,/,/,/,-3,1,/
O=C(Nc1ccc(C(=O)N2CCCC2)cc1)c1ccccc1F,/,-18,4,-15,-26,-12
CS(=O)(=O)c1nc([N+](=O)[O-])nn1CCCc1ccccc1,/,22,-2,/,/,87*
O=C(NC(NC(=S)Nc1cccc(Cl)c1)C(Cl)(Cl)Cl)OCc1ccccc1 (stereo unspecified),/,58*,-1,/,5,54*
C[C@H]1CN([C@@H](C)CO)C(=O)c2cccc(NC(=O)Nc3ccccc3)c2O[C@@H]1CN(C)Cc1ccncc1,5,/,/,-4,-15,/
COCCCN=C1NN=C(c2cc(C)n(-c3ccccc3F)c2C)CS1,-36,6,33,58*,6,59*
C[C@@H]1CN([C@@H](C)CO)S(=O)(=O)c2ccc(C#Cc3ccccc3F)cc2O[C@H]1CN(C)C(=O)Cc1ccccc1,92*,/,/,37,11,/
COc1ccc(CCNC(=O)CCC2COc3ccccc3O2)cc1OC (stereo unspecified),/,12,1,/,/,-8
O=C1/C(=C\c2ccc([N+](=O)[O-])cc2)CCc2ccccc21,-66,55*,-26,28,-1,86*
CCCNC(=O)Nc1ccc2c(c1)C(=O)N(C)C[C@@H](OC)[C@H](C)CN(CC1CCCC1)[C@@H](C)CO2,/,/,/,17,-14,/
C[C@@H]1CN([C@H](C)CO)C(=O)Cc2cc(NC(=O)CCN3CCOCC3)ccc2O[C@H]1CN(C)Cc1ccc(Cl)c(Cl)c1,5,/,/,-3,6,/
SMILES,PAX8 inh HTS,TROY NFkB inh,EBV LMP1 NFkB,EWS-Fli block,LGR2 antag,TWEAK-Fn14 inh
O=C(CCCN1C(=O)/C(=C/c2ccccc2Cl)SC1=S)N1CCOCC1,9,9,-15,/,2,29
CC(=O)Nc1cccc(C(=O)/C=C/c2cccs2)c1,-133,-48,5,/,-25,8
C[C@@H]1CN([C@H](C)CO)C(=O)Cc2cc(NC(=O)Cc3ccccc3)ccc2O[C@@H]1CN(C)Cc1ccc(C(F)(F)F)cc1,86*,/,/,/,19,/
COc1ccc(-n2cc(-c3ccc(OC(F)F)cc3)[n+]3c2CCCCC3)cc1,86*,-12,8,5,-4,-5
Cc1cccc(N2CCN(C3=NC(=O)/C(=C\c4cn[nH]c4-c4ccccc4)S3)CC2)c1,16,14,12,/,8,12
CCOC(=O)c1cc([N+](=O)[O-])sc1NC(=O)CC,2,2,1,-5,-4,99*
C[C@H](CO)N1C[C@H](C)[C@H](CN(C)C(=O)Cc2ccccc2)OCCCC[C@H](C)Oc2ccc(NS(=O)(=O)c3ccc(Cl)cc3)cc2C1=O,67*,/,/,-9,15,/
CCN(CC)CCCNc1ccc(-c2nnc(-c3ccc(OCC(C)C)cc3)o2)cn1,42,-21,0,61*,11,-71
C[C@@H]1CCCCO[C@H](CN(C)S(=O)(=O)c2cn(C)cn2)[C@@H](C)CN([C@@H](C)CO)C(=O)c2cc(NS(=O)(=O)c3ccccc3)ccc2O1,19,/,/,-20,0,/
COc1ccc(NC(=O)Nc2cc(C)ccn2)cc1,-41,-15,32,24,22,39
Cc1ccc(NC(=O)C2CC(=O)N(Cc3ccccc3)C2)cc1S(=O)(=O)N1CCCCCC1 (stereo unspecified),2,61*,18,/,5,88*
C[C@@H]1CN([C@H](C)CO)S(=O)(=O)c2ccc(-c3ccccc3)cc2O[C@H]1CN(C)C(=O)Nc1ccccc1F,/,/,/,-3,0,/
CCOC(=O)c1ccc(N2C(=O)CC(Sc3nnc(C)s3)C2=O)cc1 (stereo unspecified),/,/,5,/,/,69*
C[C@@H]1CCCCO[C@H](CN(C)S(=O)(=O)c2ccc(Cl)cc2)[C@@H](C)CN([C@H](C)CO)C(=O)c2cc(NS(=O)(=O)c3cccs3)ccc2O1,-8,/,/,8,-3,/
N#C/C(C(=O)N1CCCC1)=C1/N=C(N)c2ccccc21,108*,4,-5,1,10,17

# Screening data: PubChem, several laboratories
